In PubChem BioAssay one finds growth inhibition, inhibition and outcome data, which are given here for 20 compounds.

Unmarked numbers belong to inactive results. For some of these results: Potency and affinity values are given separately. Activity calls are given as the source filed them. Unless noted, the rule behind the calls is not given here.

Test [1] in a line: antimalarial activity against Dd2 strain (AID 2302;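 active = growth inhibition above 50% at the single 2 µM test dose, taken to imply half-maximal potency below 2 µM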;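 note: 0% = DMSO untreated growth and 100% = chloroquine plus artemisinin killed control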). Conditions: P. falciparum Dd2 in RBCs, LDH growth readout, 72 h; at 2 µM; hits give high values.
The nature of test [2]: HepG2 cytotoxicity, primary screen, cytotoxicity control for P. falciparum antimalarial project, cell-based, ATP luminescence (AID 2303;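 active = inhibition above 50%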;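 note: 0% = DMSO wells and 100% = digitonin-killed cells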). Conditions: HepG2 viability, 24-48 h, at 10 µM, hits give high values.
Test [3] deals with L-lactate dehydrogenase (Plasmodium falciparum (isolate CDC / Honduras)) (UniProt Q27743). Description: PfLDH activity inhibition – cell lysate, 3D7 strain, counter-screen for P. falciparum growth inhibition project (AID 2304).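 Note: 0% = vehicle and 100% = reference inhibitor.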 Conditions: P. falciparum 3D7 crude extract, LDH APAD/NBT absorbance; at 2 µM; hits give high values.
Chain of L-lactate dehydrogenase (Plasmodium falciparum (isolate CDC / Honduras)) (Q27743 whole entry, looked up): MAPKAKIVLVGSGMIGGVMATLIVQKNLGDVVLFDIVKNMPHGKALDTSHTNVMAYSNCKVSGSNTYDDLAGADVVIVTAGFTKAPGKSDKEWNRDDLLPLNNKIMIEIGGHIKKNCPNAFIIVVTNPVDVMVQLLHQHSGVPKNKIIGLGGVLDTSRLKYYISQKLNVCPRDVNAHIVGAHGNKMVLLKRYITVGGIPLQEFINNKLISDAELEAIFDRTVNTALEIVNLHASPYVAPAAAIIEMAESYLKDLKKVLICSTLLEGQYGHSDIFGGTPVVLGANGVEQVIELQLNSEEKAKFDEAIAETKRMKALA
A short description of test [4]: inhibition of 3D7 malaria parasite growth – strain 3D7 (AID 2306).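 Note: 0% = DMSO wells and 100% = chloroquine plus artemisinin control wells.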 Conditions: P. falciparum 3D7 erythrocytic growth, LDH absorbance, 72 h; at 2 µM; hits give high values.
Test [5] deals with Calcium-dependent protein kinase 1 (Plasmodium falciparum (isolate 3D7)) (UniProt P62344). Nature of the test: PfCDPK1 kinase inhibitors, biochemical, TCAMS library (AID 1159585; cut-off not given, nearly all actives have IC50 up to about 0.98 µM;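 note: inhibitors leave more ATP so luminescence rises with inhibition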). Particulars: recombinant PfCDPK1, Kinase-Glo ATP depletion luminescence. (In general: Kinase-Glo measures the ATP left after a reaction by luminescence.)
Chain of Calcium-dependent protein kinase 1 (Plasmodium falciparum (isolate 3D7)) (P62344 whole entry, looked up): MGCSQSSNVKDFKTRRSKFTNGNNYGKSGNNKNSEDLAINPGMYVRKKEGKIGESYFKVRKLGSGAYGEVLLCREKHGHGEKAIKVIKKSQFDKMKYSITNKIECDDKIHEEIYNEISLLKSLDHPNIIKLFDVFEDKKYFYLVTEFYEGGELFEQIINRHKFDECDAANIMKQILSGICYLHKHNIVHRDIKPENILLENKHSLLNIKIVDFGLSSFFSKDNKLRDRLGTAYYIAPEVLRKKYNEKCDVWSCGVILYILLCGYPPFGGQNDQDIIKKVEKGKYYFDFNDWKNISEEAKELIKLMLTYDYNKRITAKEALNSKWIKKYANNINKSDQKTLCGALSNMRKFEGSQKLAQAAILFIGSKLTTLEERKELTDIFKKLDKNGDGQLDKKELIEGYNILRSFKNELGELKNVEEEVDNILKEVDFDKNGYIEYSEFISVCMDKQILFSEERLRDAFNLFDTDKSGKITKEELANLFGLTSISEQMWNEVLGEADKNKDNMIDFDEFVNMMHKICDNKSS
Test [6] has as its target Plasmodium falciparum protein kinase 6 (PK6, PF3D7_1337100) (UniProt Q8IDW1). Description: PfPK6 kinase inhibitors, biochemical, TCAMS library (AID 1159586). Particulars: recombinant PfPK6, Kinase-Glo ATP depletion luminescence.
Test [7] concerns the target Protein kinase 7 (PK7), Plasmodium falciparum 3D7 (PF3D7_0213400) (UniProt Q7YTF7). Nature of the test: inhibition of Plasmodium PK7 catalytic activity – biochemical, TCAMS antimalarial set, Kinase-Glo luminescence (AID 1159587). Conditions: recombinant PfPK7, Kinase-Glo ATP depletion luminescence.
Test [8] concerns the target Calcium-dependent protein kinase 4 (Plasmodium falciparum (isolate 3D7)) (UniProt Q8IBS5). Description: PfCDPK4 kinase inhibitors, biochemical, TCAMS library (AID 1159588; cut-off not given, nearly all actives have IC50 up to about 0.91 µM). Conditions: recombinant PfCDPK4, Kinase-Glo ATP depletion luminescence.

Chain of Plasmodium falciparum protein kinase 6 (PK6, PF3D7_1337100) (Q8IDW1 1-305): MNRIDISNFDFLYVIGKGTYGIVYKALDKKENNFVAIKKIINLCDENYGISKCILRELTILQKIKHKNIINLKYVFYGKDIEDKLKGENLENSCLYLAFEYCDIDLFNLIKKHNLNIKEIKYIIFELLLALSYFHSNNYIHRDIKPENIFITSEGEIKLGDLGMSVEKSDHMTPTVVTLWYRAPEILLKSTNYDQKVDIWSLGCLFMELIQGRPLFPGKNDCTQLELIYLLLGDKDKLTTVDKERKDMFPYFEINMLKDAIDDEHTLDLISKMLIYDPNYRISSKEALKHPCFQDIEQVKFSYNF
Chain of Protein kinase 7 (PK7), Plasmodium falciparum 3D7 (PF3D7_0213400) (Q7YTF7 1-343): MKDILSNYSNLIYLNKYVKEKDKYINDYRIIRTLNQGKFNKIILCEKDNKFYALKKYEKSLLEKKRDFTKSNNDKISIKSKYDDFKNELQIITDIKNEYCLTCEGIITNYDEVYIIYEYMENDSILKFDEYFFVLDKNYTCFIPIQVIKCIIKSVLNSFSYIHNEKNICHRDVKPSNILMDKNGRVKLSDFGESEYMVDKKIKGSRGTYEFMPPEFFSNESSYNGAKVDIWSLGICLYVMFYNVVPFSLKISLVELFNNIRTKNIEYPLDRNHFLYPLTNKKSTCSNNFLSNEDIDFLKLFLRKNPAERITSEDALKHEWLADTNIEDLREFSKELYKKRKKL
Chain of Calcium-dependent protein kinase 4 (Plasmodium falciparum (isolate 3D7)) (Q8IBS5 whole entry, looked up): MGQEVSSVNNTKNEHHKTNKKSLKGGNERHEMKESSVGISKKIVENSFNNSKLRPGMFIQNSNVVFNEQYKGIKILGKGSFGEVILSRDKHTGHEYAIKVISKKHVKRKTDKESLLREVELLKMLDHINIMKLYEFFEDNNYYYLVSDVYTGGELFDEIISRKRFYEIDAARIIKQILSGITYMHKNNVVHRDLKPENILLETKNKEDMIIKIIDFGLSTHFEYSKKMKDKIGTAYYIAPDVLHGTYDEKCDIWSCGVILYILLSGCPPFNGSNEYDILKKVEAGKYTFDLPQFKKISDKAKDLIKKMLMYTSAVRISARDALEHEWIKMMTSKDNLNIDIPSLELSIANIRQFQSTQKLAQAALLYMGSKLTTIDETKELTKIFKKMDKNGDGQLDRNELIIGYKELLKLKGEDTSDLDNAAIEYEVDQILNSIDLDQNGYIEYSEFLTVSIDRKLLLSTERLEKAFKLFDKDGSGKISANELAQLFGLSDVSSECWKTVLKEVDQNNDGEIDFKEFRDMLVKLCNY

Regarding `CCCC(CNCc1ccccc1)CNc1cc(=O)c2ccccc2[nH]1` (stereo not given), the growth inhibition in test [1] is 21%; in test [4], 86% (active). Further, the results for the inhibition in test [2] and in test [3] were 2% and 3%, respectively. The outcome in test [5], in test [6], in test [7] and in test [8] was inactive.
Turning to `Clc1ccc(-c2[nH]c3ccccc3c2CN2CCC(N3CCCCC3)CC2)cc1`, the growth inhibition in test [1] is 15%; in test [4], 93% (active). In addition, the inhibition in test [2] and in test [3] was 5% in each case. Moreover, the result in test [5], in test [6], in test [7] and in test [8] was inactive.
In the case of `COc1ccc2nccc([C@@H](O)CN3CCC(NCc4cc5ccc(C#N)cc5[nH]4)CC3)c2c1`, the growth inhibition in test [1] was 39%; in test [4], 100% (active). The inhibition in test [2] is 31%; in test [3], 0%. Besides, the outcome in test [5], in test [6], in test [7] and in test [8] was inactive.
For `O=C(Cc1cnc[nH]1)Nc1cccc(-c2cccc(-c3nc4ccc(C(F)(F)F)cc4[nH]3)c2)c1`, the growth inhibition in test [1] was 101% (active); in test [4] it was 102% (active). Moreover, the inhibition in test [2] is 35%; in test [3] it was -3%. Moreover, the outcome in test [5], in test [6], in test [7] and in test [8] was inactive.
Take `Cc1cc(C)cc(CC(=O)N2CCC(n3c(C)nc4ccc(C)cc43)CC2)c1`: the growth inhibition in test [1] and in test [4] was 100% (active) each time. The values for the inhibition in test [2] and in test [3] were 52% (active) and 6%, respectively. Further, the outcome in test [5], in test [6], in test [7] and in test [8] was inactive.
For the compound `COc1ccccc1C(=O)Nc1ccc(Nc2nc(C)cc(N(C)C)n2)cc1`, the growth inhibition in test [1] was 76% (active); in test [4], 100% (active). The inhibition in test [2] was 1%; in test [3], 3%. In addition, the outcome in test [5], in test [6], in test [7] and in test [8] was inactive.
In the case of `COc1ccc(CN2CCC(CNCCc3ccccc3Oc3ccccc3)CC2)cc1`, the growth inhibition in test [1] is 56% (active); in test [4], 85% (active). Besides, the inhibition in test [2] was 99% (active); in test [3] it was 0%. In addition, the result in test [5], in test [6], in test [7] and in test [8] was inactive.
With `NCC1CCCN1Cc1ccc(-c2ccc(-c3nc4ccc(F)cc4[nH]3)cc2)cc1` (stereo not given), the growth inhibition was 100% (active) in test [1] and 102% (active) in test [4]. Further, the inhibition is 31% in test [2] and -3% in test [3]. Also, the outcome in test [5], in test [6], in test [7] and in test [8] was inactive.
As to `N[C@@H](Cc1cc(I)c(Oc2ccc(O)c(Cl)c2)c(I)c1)C(=O)O`, the growth inhibition is -3% in test [1] and 96% (active) in test [4]. Besides, the figures for the inhibition in test [2] and in test [3] were -4% and -2%, respectively. Also, the result in test [5], in test [6], in test [7] and in test [8] was inactive.
In the case of `Cc1cc(C(=O)CN2C(=O)NC(C)(c3ccc4ccccc4c3)C2=O)c(C)n1Cc1ccco1` (stereo not given), the growth inhibition in test [1] was 71% (active); in test [4] it was 97% (active). For the same compound, the figures for the inhibition in test [2] and in test [3] were 12% and 1%, respectively. Besides, the outcome in test [5], in test [6], in test [7] and in test [8] was inactive.
For `Cc1cc(NCCCN2CCCC2=O)n2c(nc3ccccc32)c1C#N`, the growth inhibition in test [1] is 48%; in test [4], 93% (active). The inhibition in test [2] was 4%; in test [3] it was -1%. Besides, the outcome in test [5], in test [6], in test [7] and in test [8] was inactive.
Turning to `Cc1cc(CN2CCCN(c3ccc4c(c3)CCN(Cc3ccc(-c5ncc[nH]5)cc3)CC4)CC2)n(C)n1`, the growth inhibition in test [1] was 8%; in test [4], 86% (active). For the same compound, the inhibition in test [2] and in test [3] was 5% each time. In addition, the result in test [5], in test [6], in test [7] and in test [8] was inactive.
With `O=C(Nc1ccc(Cn2ncc(N3CCCNCC3)c(Cl)c2=O)cc1)Nc1ccc(C(F)(F)F)cc1`, the growth inhibition in test [1] was 58% (active); in test [4] it was 90% (active). Besides, the results for the inhibition in test [2] and in test [3] were 12% and 4%, respectively. Besides, the outcome in test [5], in test [6], in test [7] and in test [8] was inactive.
As to `O=c1ccc2ccc(F)cc2n1CCN1CCC(NCc2ccc(-c3ccccn3)s2)CC1`, the growth inhibition in test [1] is 30%; in test [4] it was 98% (active). Besides, the figures for the inhibition in test [2] and in test [3] were -12% and -1%, respectively. The outcome in test [5], in test [6], in test [7] and in test [8] was inactive.
For the compound `O=S(=O)(c1cccc(Br)c1)N1CCCCC(c2ccc(C(F)(F)F)cc2)=N1`, the figures for the growth inhibition in test [1] and in test [4] were 92% (active) and 91% (active), respectively. Moreover, the inhibition is 30% in test [2] and -4% in test [3]. In addition, the result in test [5], in test [6], in test [7] and in test [8] was inactive.
With `CC(C)CNc1c2c(nc3cnn(-c4c5c(nc6cn[nH]c46)CCCC5)c13)CCCC2`, the growth inhibition in test [1] was -2%; in test [4], 100% (active). The inhibition in test [2] is 7%; in test [3] it was -5%. Also, the outcome in test [5], in test [6], in test [7] and in test [8] was inactive.
For `NC(N)=NC(=O)Nc1cc(Cl)c(Cl)c(Br)c1`, the growth inhibition in test [1] and in test [4] was 99% (active) throughout. For the same compound, the inhibition in test [2] is 16%; in test [3], -2%. In addition, the result in test [5], in test [6], in test [7] and in test [8] was inactive.
As to `COc1ccc(NC(=O)NC2CCN(c3ccnc4ccccc34)C2)cc1` (stereo not given), the growth inhibition in test [1] is -1%; in test [4], 94% (active). The inhibition is 3% in test [2] and 2% in test [3]. Further, the result in test [5], in test [6], in test [7] and in test [8] was inactive.
On to `N#Cc1cc(C(=O)Nc2ccccc2)c(N)nc1SCC(=O)Nc1ccc(Br)cc1`, for which the growth inhibition in test [1] is 66% (active); in test [4], 101% (active). Also, the inhibition is 11% in test [2] and 1% in test [3]. Moreover, the outcome in test [5], in test [6], in test [7] and in test [8] was inactive.
With `O=C(NCCN1CCOCC1)c1ccc(CNC(=O)c2ccc(O)c(-c3ccc(Cl)c(Cl)c3)c2)cc1`, the growth inhibition in test [1] is 55% (active); in test [4], 87% (active). For the same compound, the inhibition in test [2] was 3%; in test [3], -1%. In addition, the result in test [5], in test [6], in test [7] and in test [8] was inactive.

Usually inhibition stands for the drop in the measured response relative to a control, in per cent.
